The record followed here is PubChem BioAssay (NCATS).

Unmarked numbers belong to inactive results. Results filed as inconclusive are left out. A call without a number means that no potency is given here. The source made the active and inactive calls. The call rests on the fitted dose curve; in most records, active means well fitted curve in the direction sought with a large enough effect; inconclusive means small, poorly fitted or top-dose-only effect, or another doubt; inactive means no such curve, though single readings can be large; an effect the other way counts as inactive or inconclusive.
Potency means the concentration at half of the fitted maximal effect.

Chain of Cytochrome P450 2D6 (Homo sapiens) (P10635 whole entry, looked up): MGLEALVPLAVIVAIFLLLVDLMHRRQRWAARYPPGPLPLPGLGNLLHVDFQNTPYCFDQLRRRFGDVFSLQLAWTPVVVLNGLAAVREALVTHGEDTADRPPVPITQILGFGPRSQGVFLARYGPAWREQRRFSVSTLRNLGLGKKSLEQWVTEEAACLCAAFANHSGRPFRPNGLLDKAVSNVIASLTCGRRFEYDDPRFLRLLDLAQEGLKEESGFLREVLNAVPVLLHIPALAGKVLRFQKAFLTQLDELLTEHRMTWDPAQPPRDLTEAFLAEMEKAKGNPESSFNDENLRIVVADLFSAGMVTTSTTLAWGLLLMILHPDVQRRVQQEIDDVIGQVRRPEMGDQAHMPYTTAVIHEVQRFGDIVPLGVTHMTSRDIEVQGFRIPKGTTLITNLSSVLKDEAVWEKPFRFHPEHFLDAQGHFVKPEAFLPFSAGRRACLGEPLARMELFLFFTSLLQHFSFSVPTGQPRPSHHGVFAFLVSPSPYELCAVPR

One assay deals with Cytochrome P450 3A4 (Homo sapiens) (UniProt P08684). In words: qHTS Assay for Activators of Cytochrome P450 3A4 (AID 885). Further: nearly all actives have a fitted effect of over 65% in size. To be noted: recombinant CYP3A4, Luciferin-PPXE luminescence, 60 min; series mostly up to 57.1 µM. The procedure, abridged: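 Human CYP3A4 dealkylates Luciferin-PPXE to luciferin, which luciferase detection converts to light. Substrate was at its KM (25uM), buffer 200mM KPO4, reaction 60 min at RT.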
Chain of Cytochrome P450 3A4 (Homo sapiens) (P08684 whole entry, looked up): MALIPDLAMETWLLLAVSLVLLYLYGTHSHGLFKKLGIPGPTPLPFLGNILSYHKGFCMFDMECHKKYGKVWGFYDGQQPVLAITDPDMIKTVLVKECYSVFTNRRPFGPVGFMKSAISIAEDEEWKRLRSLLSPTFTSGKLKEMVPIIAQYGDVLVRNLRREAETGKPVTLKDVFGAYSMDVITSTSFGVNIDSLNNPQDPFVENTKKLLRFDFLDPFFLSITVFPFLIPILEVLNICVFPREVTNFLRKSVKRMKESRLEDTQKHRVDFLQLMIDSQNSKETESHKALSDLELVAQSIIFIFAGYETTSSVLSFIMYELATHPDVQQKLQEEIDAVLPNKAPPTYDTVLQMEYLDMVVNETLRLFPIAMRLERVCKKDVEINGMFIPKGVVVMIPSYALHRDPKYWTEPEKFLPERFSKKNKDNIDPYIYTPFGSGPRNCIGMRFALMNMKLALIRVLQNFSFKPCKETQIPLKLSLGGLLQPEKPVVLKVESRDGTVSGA
Take `CCN(CC)c1ccc2c(C)cc(=O)oc2c1`: the Potency result was “inactive”.

Turning to `CC(=O)[C@@H]1CC[C@@H]2[C@@H]3CC=C4C[C@H](OS(=O)(=O)O)CC[C@@]4(C)[C@H]3CC[C@]21C`, the Potency entry is “inactive”.

On to `O=C(OCC1CO1)C1CCCCC1C(=O)OCC1CO1` (stereo not drawn), for which the Potency result is “inactive”.

As for `C[C@]12CCC3c4ccc(OC(=O)c5ccccc5)cc4CCC3C1CCC2=O` (stereo partly drawn), the Potency entry was “inactive”.

For the compound `CC(C)c1cccc(O)c(=O)c1`, the Potency entry was “inactive”.

As for `COC(=O)[C@@H]1C[C@@]2(O)[C@H](O)[C@H](O)[C@H](O)C[C@H]2N1Cc1cccnc1`, the Potency entry is “inactive”.

Take `COC(=O)[C@H]1[C@@H](c2ccccc2)[C@@]2(c3ccccc3)Oc3ccccc3[C@@]1(O)[C@@H]2O`: the activity change, positive = activation is -40.9% [at 11.4 µM].

With `COc1cc(C(=O)OC2CC[C@]3(C)C4CCC5[C@]6(O)CC(O)[C@]7(O)C(CN8CC(C)CCC8[C@]7(C)O)[C@]6(O)C[C@@]53O[C@]24O)cc(OC)c1OC` (stereo partly drawn), the Potency entry is “inactive”.

For the compound `COC1C=CC23c4cc5c(cc4CN(CC2O)C3C1)OCO5` (stereo not drawn), the Potency result is “inactive”.

Consider `COC(=O)[C@]1(C)CC[C@@]2(C)CC[C@@]3(C)C4=CCc5c(cc(O)c(O)c5C)[C@]4(C)CC[C@@]3(C)C2C1` (stereo partly drawn), for which the Potency result is “inactive”.

For `O[Si@](CCCN1CCCCC1)(c1ccc(F)cc1)C1CCCCC1`, the Potency result is “inactive”.

Regarding `CCc1cc2c(nc1CC)CCN(CC/C(C)=N/OC)C2`, the activity change, positive = activation was -38.7% [at 11.4 µM].

On to `CC(=O)c1c(O)c(C)c(O)c2c1OC1=CC(=O)C(C(C)=O)C(=O)C12C` (stereo not drawn), for which the Potency entry is “inactive”.

As for `COC(=O)CCC(C)C1CCC2C3C(O)C[C@@H]4CC(O)CC[C@@]4(C)C3CC(O)[C@]12C` (stereo partly drawn), the Potency result was “inactive”.

As to `O=P(N[C@@H](c1ccccc1)[C@@H]1C[C@H]1CO)(c1ccccc1)c1ccccc1`, the Potency result was “inactive”.

In the case of `Cc1ncc(CN2CC=C(c3ccccc3)CC2)c(N)n1`, the Potency entry is “inactive”.

With `COC(=O)[C@H]1[C@H](c2ccccc2)C(=O)[C@@]2(O)c3ccccc3O[C@@]12c1ccccc1`, the activity change, positive = activation was -48.2% [at 11.4 µM].

As to `[O-]/[N+](=N\O)c1ccccc1`, the Potency entry is “inactive”.

As to `CCCN1[C@H](C(=O)OC)C[C@@H]2CC[C@@H](O)C[C@@H]21`, the Potency entry was “inactive”.

Turning to `CC(C)=CCC1=C(O)c2ccccc2C(=O)C1=O`, the Potency entry was “inactive”.

Regarding `O=C(O)c1cc2c(cc1S(=O)(=O)O)[C@H]1[C@@H]([C@H]3[C@H]2[C@@]2(Cl)C(Cl)=C(Cl)[C@]3(Cl)C2(Cl)Cl)[C@]2(Cl)C(Cl)=C(Cl)[C@@]1(Cl)C2(Cl)Cl`, the activity change, positive = activation is -41.4% [at 11.4 µM].

Consider `C[C@]12CC[C@@H]3C(=CCc4cc(O)ccc43)[C@@H]1CCC2=O`, for which the Potency result is “inactive”.

For `CC(=O)[C@@H]1CC[C@@H]2[C@@H]3CCC4=CC(=O)CC[C@@]4(C)[C@H]3CC[C@]21C`, the Potency is 3.98 µM (active).

With `Oc1ccc2c(c1)OCO2`, the Potency entry is “inactive”.

In the case of `C[C@@H]1Cc2ccccc2N1NC(=O)c1ccc(Cl)c(S(N)=O)c1` (stereo partly drawn), the Potency entry was “inactive”.

Turning to `COc1cc2ccc(=O)oc2c2ccoc12`, the Potency entry is “inactive”.

On to `O=c1[nH]c(=O)n([C@H]2C[C@H](O)[C@H](CO)O2)cc1/C=C\Br`, for which the Potency result was “inactive”.

With `CCCCCCCC/C=C\CCCCCCCC(N)=O`, the Potency entry is “inactive”.

Turning to `COC(=O)[C@@H]1[C@@H](O)[C@@]2(O)c3c(OC)cc(OC)cc3O[C@@]2(c2ccc(OC)cc2)[C@H]1c1ccccc1`, the activity change, positive = activation was -35.6% [at 11.4 µM].

As for `CC(=O)OC1CCC2C3CCc4cc(O)ccc4C3CCC12C` (stereo not drawn), the Potency result is “inactive”.

In the case of `Clc1ccc(C(c2ccc(Cl)cc2)n2cc[n+](C[C@@H](OCc3ccc(Cl)cc3Cl)c3ccc(Cl)cc3Cl)c2)cc1`, the Potency result was “inactive”.

On to `BrC1C(Br)C(Br)C(Br)C(Br)C1Br` (stereo not drawn), for which the Potency entry was “inactive”.

In the case of `Cc1c(N=C=O)cccc1N=C=O`, the Potency entry is “inactive”.

In another assay the target is Cytochrome P450 2D6 (Homo sapiens) (UniProt P10635). In words: qHTS Assay for Inhibitors and Substrates of Cytochrome P450 2D6 (AID 891). Further: nearly all actives have a fitted effect of over 60% in size.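 On activity change, negative = inhibition: luciferin methyl ether substrate demethylated by CYP2D6 with NADPH regeneration.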 To be noted: recombinant CYP2D6, luciferin-ME EGE luminescence; series mostly up to 57.1 µM. The procedure, abridged:
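Luminescent read-out of luciferin formed by 5 nM human CYP2D6 demethylating 30 uM Luciferin-ME EGE (Km level) over 60 min at room temperature after NADPH regeneration addition. Data normalized to full inhibition by 1.43 uM quinidine.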
Turning to `O[C@@H]1[C@@H]2c3cc4c(cc3CN3CCC(=C[C@@H]1O)[C@H]23)OCO4`, the Potency was 3.98 µM (active).

On to `COC(=O)[C@H]1[C@@H](c2ccccc2)[C@@]2(c3ccccc3)Oc3ccccc3[C@@]1(O)[C@@H]2O`, for which the activity change, negative = inhibition was 40.2% [at 11.4 µM].

As to `O[Si@](CCCN1CCCCC1)(c1ccc(F)cc1)C1CCCCC1`, the Potency was 0.501 µM (active).

As to `CN1[C@H](CC(=O)c2ccccc2)CCC[C@H]1C[C@@H](O)c1ccccc1`, the Potency is 0.01 µM (active).

As to `O=C(C[n+]1ccc2ccccc2c1)c1ccc2ccc3ccccc3c2c1`, the Potency is 0.794 µM (active).

As to `CCCC[C@@H]1C[C@H]1C(NP(=O)(c1ccccc1)c1ccccc1)c1ccc(Cl)cc1` (stereo partly drawn), the Potency result is “inactive”.

`c1ccc2c(c1)-c1ccccc1C2N1CC2CCC(CC2)C1`: the Potency is 3.98 µM (active).

On to `O[C@@H](c1cc(-c2ccccc2)nc2c1ccc1ccccc12)[C@@H]1CCCCN1`, for which the Potency is 3.16 µM (active).

`Clc1ccc(C(c2ccc(Cl)cc2)n2cc[n+](C[C@@H](OCc3ccc(Cl)cc3Cl)c3ccc(Cl)cc3Cl)c2)cc1`: the Potency is 0.0398 µM (active).

As to `CCC1=C(C[C@H]2NCCc3ccccc32)C[C@@H]2c3cc(OC)c(OC)cc3CCN2C1`, the Potency was 2.51 µM (active).
